The structures appear in SMILES notation. For some assays here: Potency and affinity values are given separately.

Holding throughout (design): scale not given: direction of the effect not stated beside the values
Assay [1] deals with Protein translocase subunit SecA (Escherichia coli (strain K12)) (UniProt P10408). Briefly: Assay to Identify E. coli SecA ATPase Inhibitors. The note with it: 30 µM. It is filed as functional.
The target of assay [2] is T1, Ubiquitin-activating enzyme e1, putative (Leishmania donovani (strain BPK282A1)) (UniProt E9BSI1).
T1 sequence (whole entry): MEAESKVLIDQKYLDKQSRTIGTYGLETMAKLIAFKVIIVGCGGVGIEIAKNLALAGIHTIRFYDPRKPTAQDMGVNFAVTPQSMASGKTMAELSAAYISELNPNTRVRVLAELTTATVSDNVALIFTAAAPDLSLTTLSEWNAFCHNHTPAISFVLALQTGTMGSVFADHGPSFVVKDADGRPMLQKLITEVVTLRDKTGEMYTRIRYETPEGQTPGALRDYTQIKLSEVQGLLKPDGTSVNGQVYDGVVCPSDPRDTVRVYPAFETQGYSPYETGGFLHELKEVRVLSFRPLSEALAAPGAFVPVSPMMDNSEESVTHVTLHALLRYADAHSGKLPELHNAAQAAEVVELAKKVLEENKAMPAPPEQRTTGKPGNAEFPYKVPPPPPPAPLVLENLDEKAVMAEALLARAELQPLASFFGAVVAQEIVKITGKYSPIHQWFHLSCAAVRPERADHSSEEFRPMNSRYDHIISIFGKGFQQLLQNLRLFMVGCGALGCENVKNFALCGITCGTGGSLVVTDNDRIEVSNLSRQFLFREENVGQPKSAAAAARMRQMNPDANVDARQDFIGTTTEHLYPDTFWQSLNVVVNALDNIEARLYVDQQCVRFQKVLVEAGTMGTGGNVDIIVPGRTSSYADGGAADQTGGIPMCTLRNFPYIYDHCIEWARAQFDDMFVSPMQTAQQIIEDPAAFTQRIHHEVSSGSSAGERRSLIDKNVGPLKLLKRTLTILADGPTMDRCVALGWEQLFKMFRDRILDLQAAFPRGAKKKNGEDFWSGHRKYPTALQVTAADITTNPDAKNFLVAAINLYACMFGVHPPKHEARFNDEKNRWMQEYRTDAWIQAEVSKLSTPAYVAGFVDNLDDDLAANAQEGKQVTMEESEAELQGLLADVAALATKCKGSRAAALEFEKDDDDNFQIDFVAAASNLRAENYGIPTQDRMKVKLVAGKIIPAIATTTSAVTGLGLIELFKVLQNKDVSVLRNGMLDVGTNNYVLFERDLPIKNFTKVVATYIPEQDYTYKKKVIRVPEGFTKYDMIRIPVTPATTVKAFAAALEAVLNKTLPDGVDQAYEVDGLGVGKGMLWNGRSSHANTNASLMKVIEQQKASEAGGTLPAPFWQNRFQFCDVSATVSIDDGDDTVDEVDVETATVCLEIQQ
Briefly: Leishmania donovani Ubiquitin Activating Enzyme (LdE1). Conditions: 30 µM. It is filed as functional.

For assay [3], the target named is AMP-activated protein kinase, AMPK (Homo sapiens) (UniProt P54646+O43741+P54619+Q9UGJ0+Q9Y478+Q13131+Q9UGI9). The experiment in a line: AMP-dependent Kinase enzyme assay. An in vitro enzyme assay that detects ADP turnover that is directly proportional to AMPK activity. This uses naive AMPK that is activated during the assay with MK-8722. Conditions: 30 µM. It is filed as functional.

In assay [4] the target is Sialic acid-binding Ig-like lectin 9 (Homo sapiens) (UniProt Q9Y336). The experiment in a line: Hs-Siglec9 ALPHAscreen SOP 20170721. Conditions: 10 µM.
Sequence of Sialic acid-binding Ig-like lectin 9 (Homo sapiens) (Q9Y336 whole entry): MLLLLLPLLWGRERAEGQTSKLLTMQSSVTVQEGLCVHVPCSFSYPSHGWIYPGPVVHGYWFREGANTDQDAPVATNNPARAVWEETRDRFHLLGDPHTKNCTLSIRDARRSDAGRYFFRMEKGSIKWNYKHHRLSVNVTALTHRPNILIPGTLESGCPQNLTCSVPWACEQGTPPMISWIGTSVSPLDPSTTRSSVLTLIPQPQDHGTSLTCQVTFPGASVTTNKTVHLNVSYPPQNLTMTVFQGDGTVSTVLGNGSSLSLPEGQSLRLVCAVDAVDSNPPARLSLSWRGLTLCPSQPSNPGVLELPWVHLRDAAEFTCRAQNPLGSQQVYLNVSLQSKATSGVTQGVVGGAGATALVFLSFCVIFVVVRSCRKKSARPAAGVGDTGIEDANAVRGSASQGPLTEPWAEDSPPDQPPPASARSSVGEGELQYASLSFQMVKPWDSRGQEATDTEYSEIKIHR
A further assay concerns Trypanosoma cruzi. Briefly: Trypanosoma cruzi phosphomannomutase and mannose-1-phosphate guanylyltransferase assay. It is filed as functional. The note with it: 10 µM.
Assay [5] has as its target T2, Arginase-2, mitochondrial (Homo sapiens) (UniProt P78540).
T2 sequence (whole entry): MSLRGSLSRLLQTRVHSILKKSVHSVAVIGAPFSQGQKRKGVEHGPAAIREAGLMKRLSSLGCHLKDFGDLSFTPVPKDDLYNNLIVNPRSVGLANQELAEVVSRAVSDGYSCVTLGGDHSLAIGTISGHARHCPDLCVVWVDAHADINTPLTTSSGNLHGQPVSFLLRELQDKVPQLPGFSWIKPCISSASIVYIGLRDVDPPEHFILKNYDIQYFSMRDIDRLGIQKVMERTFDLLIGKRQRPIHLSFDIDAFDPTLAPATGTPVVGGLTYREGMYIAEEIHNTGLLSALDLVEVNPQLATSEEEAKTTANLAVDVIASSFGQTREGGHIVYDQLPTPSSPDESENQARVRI
The experiment in a line: in vitro enzyme assay to detect the production of urea directly proportional to the activity of Arginase II. Further: in the data most compounds retested in dose-response had high values. It is filed as functional. The note with it: 33.3 µM.

Assay [6] concerns the target T3, Proteasome subunit beta (Trypanosoma cruzi) (UniProt O96673).
T3 sequence (whole entry): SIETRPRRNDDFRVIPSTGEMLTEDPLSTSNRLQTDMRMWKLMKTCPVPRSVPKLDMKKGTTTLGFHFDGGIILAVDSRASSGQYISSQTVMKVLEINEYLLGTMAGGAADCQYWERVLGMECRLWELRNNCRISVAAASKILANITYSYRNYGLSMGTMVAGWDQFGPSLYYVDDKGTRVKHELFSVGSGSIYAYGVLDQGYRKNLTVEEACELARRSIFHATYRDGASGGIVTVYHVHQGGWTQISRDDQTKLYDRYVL
The experiment in a line: Trypanosoma cruzi proteasome chymotrypsin-like activity (TcProtChymo) assay. Further: in the data most compounds retested in dose-response had high values. It is filed as functional. Conditions: 9.37 µM.

For the next assay, the species on record is Homo sapiens. The experiment in a line: To identify inhibition of the IFN signalling (Jak-Stat) pathway via expression of an eGFP reporter gene under the control of an IFN-stimulated response element (ISRE) containing MxA promoter. It is filed as functional. Conditions: 30 µM.
For assay [7], the target named is T4, Tyrosyl-tRNA synthetase, putative (Trypanosoma cruzi (strain CL Brener)) (UniProt Q4DSP6).
T4 sequence (whole entry): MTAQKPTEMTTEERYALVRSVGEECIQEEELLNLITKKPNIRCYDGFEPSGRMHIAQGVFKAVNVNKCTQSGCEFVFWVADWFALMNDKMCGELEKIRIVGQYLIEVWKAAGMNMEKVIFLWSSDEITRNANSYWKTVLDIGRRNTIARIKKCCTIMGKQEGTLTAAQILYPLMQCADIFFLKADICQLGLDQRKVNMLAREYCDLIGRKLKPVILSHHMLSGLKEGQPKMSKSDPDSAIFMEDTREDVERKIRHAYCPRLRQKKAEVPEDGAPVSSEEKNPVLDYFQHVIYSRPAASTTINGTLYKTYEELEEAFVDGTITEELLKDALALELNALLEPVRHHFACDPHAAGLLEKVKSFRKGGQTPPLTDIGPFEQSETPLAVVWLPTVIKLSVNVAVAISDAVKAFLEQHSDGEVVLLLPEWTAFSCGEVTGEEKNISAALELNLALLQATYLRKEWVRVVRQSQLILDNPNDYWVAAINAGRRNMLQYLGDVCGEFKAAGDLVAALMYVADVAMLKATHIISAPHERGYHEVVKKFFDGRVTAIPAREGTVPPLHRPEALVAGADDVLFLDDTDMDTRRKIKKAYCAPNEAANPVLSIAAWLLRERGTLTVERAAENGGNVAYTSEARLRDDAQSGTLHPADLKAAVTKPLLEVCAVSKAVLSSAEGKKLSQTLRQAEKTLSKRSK
Briefly: Trypanosoma cruzi tyrosyl tRNA synthetase (TcYRS) _High Tyrosine SOP. Further: in the data most compounds retested in dose-response had high values. It is filed as functional. Conditions: 30 µM.

The target in assay [8] is T4, Tyrosyl-tRNA synthetase, putative (Trypanosoma cruzi (strain CL Brener)). The experiment in a line: Trypanosoma cruzi tyrosyl tRNA synthetase (TcYRS) SOP. It is filed as functional. The note with it: 30 µM.
Assay [9] addresses Chromo domain-containing protein 1 (Saccharomyces cerevisiae (strain ATCC 204508 / S288c) (Baker's yeast)) (UniProt P32657). The experiment in a line: ScCHD-1 Enzyme Inhibition Assay. Further: in the data most compounds retested in dose-response had high values. It is filed as functional. Conditions: 30 µM.

Sequence of Protein translocase subunit SecA (Escherichia coli (strain K12)) (P10408 whole entry): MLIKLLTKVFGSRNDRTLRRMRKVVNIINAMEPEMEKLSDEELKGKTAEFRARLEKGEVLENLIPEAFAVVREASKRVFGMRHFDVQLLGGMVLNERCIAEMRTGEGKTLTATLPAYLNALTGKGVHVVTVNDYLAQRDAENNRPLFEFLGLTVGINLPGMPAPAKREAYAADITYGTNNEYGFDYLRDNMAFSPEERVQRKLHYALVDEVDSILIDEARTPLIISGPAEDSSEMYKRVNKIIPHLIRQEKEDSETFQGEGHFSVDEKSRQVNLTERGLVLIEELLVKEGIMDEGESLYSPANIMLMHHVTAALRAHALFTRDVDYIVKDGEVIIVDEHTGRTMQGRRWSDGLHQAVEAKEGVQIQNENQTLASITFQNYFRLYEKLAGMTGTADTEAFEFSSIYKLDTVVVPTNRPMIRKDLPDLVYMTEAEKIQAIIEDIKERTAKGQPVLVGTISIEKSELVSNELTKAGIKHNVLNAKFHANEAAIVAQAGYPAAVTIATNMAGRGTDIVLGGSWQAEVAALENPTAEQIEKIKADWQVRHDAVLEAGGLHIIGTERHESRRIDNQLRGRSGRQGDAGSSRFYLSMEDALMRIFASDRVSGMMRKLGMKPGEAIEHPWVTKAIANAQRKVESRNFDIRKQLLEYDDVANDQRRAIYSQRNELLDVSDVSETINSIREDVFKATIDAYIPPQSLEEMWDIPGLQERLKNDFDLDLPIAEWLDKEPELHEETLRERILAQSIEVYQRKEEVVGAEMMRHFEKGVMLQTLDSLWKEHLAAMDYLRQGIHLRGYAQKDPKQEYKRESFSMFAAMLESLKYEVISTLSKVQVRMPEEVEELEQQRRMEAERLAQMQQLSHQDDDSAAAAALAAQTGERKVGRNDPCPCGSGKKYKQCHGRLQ
Sequence of Chromo domain-containing protein 1 (Saccharomyces cerevisiae (strain ATCC 204508 / S288c) (Baker's yeast)) (P32657 whole entry, the tested form may be a part): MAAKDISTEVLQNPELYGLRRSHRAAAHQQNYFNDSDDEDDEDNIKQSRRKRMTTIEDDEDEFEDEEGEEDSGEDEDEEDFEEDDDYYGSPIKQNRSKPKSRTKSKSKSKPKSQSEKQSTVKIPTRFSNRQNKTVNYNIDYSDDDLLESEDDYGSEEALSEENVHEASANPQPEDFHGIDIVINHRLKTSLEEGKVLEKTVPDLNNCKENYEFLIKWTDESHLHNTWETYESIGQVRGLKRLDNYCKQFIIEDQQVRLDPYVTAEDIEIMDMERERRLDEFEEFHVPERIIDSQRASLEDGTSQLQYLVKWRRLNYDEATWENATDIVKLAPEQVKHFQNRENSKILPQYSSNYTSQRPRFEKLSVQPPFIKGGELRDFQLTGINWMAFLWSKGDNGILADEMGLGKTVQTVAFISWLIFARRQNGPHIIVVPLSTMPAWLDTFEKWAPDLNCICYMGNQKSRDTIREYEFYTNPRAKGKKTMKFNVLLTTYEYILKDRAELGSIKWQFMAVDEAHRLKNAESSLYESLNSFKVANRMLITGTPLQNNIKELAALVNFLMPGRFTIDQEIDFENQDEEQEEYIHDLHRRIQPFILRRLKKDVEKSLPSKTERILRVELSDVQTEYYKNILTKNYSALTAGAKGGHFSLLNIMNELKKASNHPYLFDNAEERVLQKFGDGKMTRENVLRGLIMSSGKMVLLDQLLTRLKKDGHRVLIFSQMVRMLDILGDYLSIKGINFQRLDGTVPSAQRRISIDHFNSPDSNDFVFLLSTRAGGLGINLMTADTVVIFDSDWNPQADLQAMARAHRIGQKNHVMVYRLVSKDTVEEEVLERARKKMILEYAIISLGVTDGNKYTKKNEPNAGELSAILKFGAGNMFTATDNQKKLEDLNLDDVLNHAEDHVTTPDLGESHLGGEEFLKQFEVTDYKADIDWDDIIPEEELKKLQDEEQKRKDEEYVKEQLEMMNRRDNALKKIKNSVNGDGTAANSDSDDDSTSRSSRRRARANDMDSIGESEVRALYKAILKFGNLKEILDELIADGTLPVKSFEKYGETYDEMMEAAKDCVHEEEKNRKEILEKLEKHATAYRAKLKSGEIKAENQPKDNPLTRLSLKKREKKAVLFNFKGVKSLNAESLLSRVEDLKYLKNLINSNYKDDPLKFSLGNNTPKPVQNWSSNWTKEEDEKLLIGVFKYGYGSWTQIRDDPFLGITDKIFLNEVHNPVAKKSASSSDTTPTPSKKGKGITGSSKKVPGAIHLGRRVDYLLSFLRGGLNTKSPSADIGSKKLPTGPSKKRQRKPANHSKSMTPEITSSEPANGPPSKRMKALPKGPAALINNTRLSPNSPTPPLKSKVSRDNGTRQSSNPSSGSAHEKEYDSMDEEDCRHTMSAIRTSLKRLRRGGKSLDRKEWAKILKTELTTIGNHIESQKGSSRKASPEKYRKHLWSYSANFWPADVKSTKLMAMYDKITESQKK

As to `CCN(Cc1nc(C(C)C)no1)Cc1cccs1`, the Percent Effect in assay [1] is -3.02%; in assay [2], 7.79%; in assay [3], -1.84%; in assay [4], 6.48%; in the assay on Trypanosoma cruzi, 5.8%; in [5], 1.38%. Moreover, the Percent Effect in assay [6] is 12%; in the assay filed under Homo sapiens it was 6.22%; in [7] it was 1.07%; in assay [8] it was -1.24%; in assay [9] it was -5.13%.

Take `COCCN1CCCC(c2nc3c([nH]2)CC(C)(C)CNC3=O)C1` (stereo not given): the Percent Effect in [1] is 0.299%; in [2], 5.41%; in assay [3], -1.1%; in [4], 13.4%; in the assay on Trypanosoma cruzi, 2.32%; in assay [5] it was 25.2%. Besides, the Percent Effect was 12.4% in assay [6]; 10.5% in the assay filed under Homo sapiens; 5.82% in assay [7]; 9.76% in [8]; 0.619% in assay [9].

Take `O=C1CCc2cc(C(=O)NCc3ccc(-n4cncn4)nc3)ccc2N1`: the Percent Effect is -8% in [1]; 8.11% in assay [2]; -0.201% in [3]; 4.21% in assay [4]; -5.19% in the assay with Trypanosoma cruzi; 0.802% in assay [5]. Besides, the Percent Effect in [6] was -4.68%; in the assay filed under Homo sapiens, 10.4%; in assay [7] it was 4.43%; in assay [8] it was 1.24%; in assay [9] it was 23.8%.

Consider `Cn1cc(CN2CC3(CCN(C(=O)c4cscn4)C3)C2)cn1`, for which the Percent Effect in assay [1] is -1.74%; in assay [2] it was 19.2%; in assay [3] it was -7.29%; in assay [4], 10.7%; in the assay on Trypanosoma cruzi it was 3.77%; in assay [5], -3.19%. For the same compound, the Percent Effect is 9.85% in assay [6]; 4.08% in the assay filed under Homo sapiens; 10.4% in assay [7]; 16.1% in assay [8]; -10.8% in assay [9].

Turning to `CC(C)COCC1CN(Cc2ccc3c(c2)OCO3)Cc2ncn(C)c21` (stereo not given), the Percent Effect is -6.14% in [1]; -5.41% in assay [2]; 10.1% in assay [3]; 2.92% in assay [4]; -1.17% in the assay with Trypanosoma cruzi; -3.75% in assay [5]. Moreover, the Percent Effect in [6] came to 2.11%; in the assay listed under Homo sapiens, 29.9%; in [7], 3.96%; in assay [8], 3.66%; in assay [9], 0.344%.

As to `Cc1occc1C(=O)N1CCO[C@H]2[C@@H](Oc3ccccn3)CC[C@@H]21`, the Percent Effect in assay [1] was -1.87%; in assay [2], 0%; in assay [3], 5.36%; in assay [4], 1.56%; in the assay with Trypanosoma cruzi, 0.984%; in assay [5], 0.699%. Besides, the Percent Effect is 9.25% in [6]; 5.34% in the assay listed under Homo sapiens; 3.19% in assay [7]; 3.85% in assay [8]; 4.85% in assay [9].

As for `Cc1ccc(N2CCCC(NCc3ccsc3)C2)nn1` (stereo not given), the Percent Effect in assay [1] is 1.41%; in assay [2], 13.5%; in assay [3] it was -7.55%; in [4], 2.96%; in the assay with Trypanosoma cruzi it was -6.7%; in [5] it was 1.6%. In addition, the Percent Effect was 8.29% in [6]; 11% in the assay filed under Homo sapiens; 4.43% in assay [7]; 16.1% in assay [8]; -7.21% in [9].

In the case of `Cc1cc(C)c(CNC(=O)N(C)Cc2sccc2C)c(=O)[nH]1`, the Percent Effect in assay [1] is -4.14%; in assay [2], 18.4%; in [3] it was -5.42%; in [4] it was -3.09%; in the assay on Trypanosoma cruzi, -3.46%; in assay [5], -2.88%. For the same compound, the Percent Effect in assay [6] is 2.62%; in the assay listed under Homo sapiens, 9.33%; in [7] it was 4.43%; in assay [8], 11.1%; in assay [9], -4.59%.

As for `CC(=O)N1CCN(Cn2nc(-c3ccc(F)cc3)oc2=O)CC1`, the Percent Effect in assay [1] is -3.09%; in assay [2], 23.4%; in assay [3], -4.67%; in assay [4] it was -7.73%; with Trypanosoma cruzi, -2.25%; in assay [5] it was 0.712%. Also, the Percent Effect in [6] was 8.11%; in the assay filed under Homo sapiens it was 15%; in assay [7], 9.71%; in assay [8], 21.9%; in assay [9], -10.3%.

Turning to `O=C(CCNS(=O)(=O)c1ccccc1)NCc1ccoc1`, the Percent Effect in [1] is -5.05%; in assay [2] it was 5.33%; in [3], -0.901%; in assay [4], 7.78%; in the assay on Trypanosoma cruzi it was 7.11%; in assay [5], -0.521%. The Percent Effect is 12% in assay [6]; 12.9% in the assay listed under Homo sapiens; 8.2% in assay [7]; 16.1% in assay [8]; -4.93% in [9].

Values taken from ChEMBL document CHEMBL3988442, “University of Dundee, Small-Polar-MMV Screening Library” (2021).
